Results reported in the supplement of paper PMC9254222.
Whole data set: some 1,100 compounds, median “Renilla luciferase signal (cell health) relative to plate median” near 0.97, cut for the highest 2% near 1.6. The sample holds the highest values, similar compounds and a random draw of the others, so the mix is not that of the screen.

Tested on: HEK293T (UBE3A T485A transfected, BAR Wnt reporter)
Assay: Renilla luciferase signal (cell health) relative to plate median (fold (linear ratio)); higher = higher Renilla signal
Settings: 24 h
Outline: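 Using Fugene 6, HEK293T cells in white 384-well plates (4500 cells/well; DMEM, 10% FBS, 37°C, 5% CO2) were transfected with a BAR firefly luciferase Wnt reporter, TK-Renilla and an expression plasmid. After four hours, robots dosed the chemicals at 0.01–100 uM, and a Dual-Glo luciferase readout followed 24 h later. Per-plate median-centred firefly/Renilla ratios gave Wnt activity, while per-plate median-centred raw Renilla signals gave cell health. Four biological replicates were averaged.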

`NC(=O)c1nc(-c2cccc(-c3cc(F)ccc3OCC(F)(F)C(F)(F)F)c2)n[n-]1.O.[K+]` gave a Renilla luciferase signal (concentration: 0.1 uM) of 0.946, a Renilla luciferase signal (concentration: 1 uM) of 0.78 and a Renilla luciferase signal (concentration: 10 uM) of 0.498. It also gave a Renilla luciferase signal (concentration: 100 uM) of 0.0369.
For `O=C(O)c1ccccc1C(c1ccc(O)cc1)c1ccc(O)cc1` [Phenolphthalin], the Renilla luciferase signal (concentration: 0.1 uM) was 1.11, the Renilla luciferase signal (concentration: 1 uM) was 1.1 and the Renilla luciferase signal (concentration: 10 uM) was 0.958. For the same molecule, the Renilla luciferase signal (concentration: 100 uM) was 0.886.
`CC(=O)O[C@]1(C(C)=O)CC[C@H]2[C@@H]3C=C(Cl)C4=CC(=O)[C@@H]5C[C@@H]5[C@]4(C)[C@H]3CC[C@@]21C` [Cyproterone acetate] gave a Renilla luciferase signal (concentration: 0.1 uM) of 1.06, a Renilla luciferase signal (concentration: 1 uM) of 0.965 and a Renilla luciferase signal (concentration: 10 uM) of 0.849. For the same molecule, the Renilla luciferase signal (concentration: 100 uM) was 0.603.
`NC(CCCP(=O)(O)O)C(=O)O` (racemic) was tested, and the Renilla luciferase signal (concentration: 0.01 uM) was 0.767, the Renilla luciferase signal (concentration: 0.1 uM) was 0.901 and the Renilla luciferase signal (concentration: 1 uM) was 1.22. It also gave a Renilla luciferase signal (concentration: 10 uM) of 1.06 and a Renilla luciferase signal (concentration: 100 uM) of 2.45.
Molecule `N[C@@H](Cc1cc(I)c(Oc2ccc(O)c(I)c2)c(I)c1)C(=O)O` [3,5,3'-Triiodothyronine] has a Renilla luciferase signal (concentration: 0.1 uM) of 0.904, a Renilla luciferase signal (concentration: 1 uM) of 1.24 and a Renilla luciferase signal (concentration: 10 uM) of 2.47. For the same molecule, the Renilla luciferase signal (concentration: 100 uM) was 2.22.
With `CCCCCCCCCCCCCCCCOS(=O)(=O)[O-].[Na+]` [Sodium hexyldecyl sulfate] the Renilla luciferase signal (concentration: 0.1 uM) was 1.11, the Renilla luciferase signal (concentration: 1 uM) was 1.05 and the Renilla luciferase signal (concentration: 10 uM) was 1.11. The Renilla luciferase signal (concentration: 100 uM) was 0.434.
`CCCCCCCC(=O)O` [Octanoic acid] was tested, and the Renilla luciferase signal (concentration: 0.1 uM) was 0.834, the Renilla luciferase signal (concentration: 1 uM) was 0.792 and the Renilla luciferase signal (concentration: 10 uM) was 0.83. It also gave a Renilla luciferase signal (concentration: 100 uM) of 1.09.
Work on `[Cl-].[Li+]` yielded a Renilla luciferase signal (concentration: 0.01 uM) of 0.945, a Renilla luciferase signal (concentration: 0.1 uM) of 1.03 and a Renilla luciferase signal (concentration: 1 uM) of 0.97. For the same molecule, the Renilla luciferase signal (concentration: 10 uM) was 0.953 and the Renilla luciferase signal (concentration: 100 uM) was 1.14.
For `O=C(O)CC(O)(CC(=O)O)C(=O)O` [Citric acid], the Renilla luciferase signal (concentration: 0.1 uM) was 0.965, the Renilla luciferase signal (concentration: 1 uM) was 0.981 and the Renilla luciferase signal (concentration: 10 uM) was 1.13. It also gave a Renilla luciferase signal (concentration: 100 uM) of 1.46.
`Cn1cnc([N+](=O)[O-])c1Sc1ncnc2nc[nH]c12` [Azathioprine] showed a Renilla luciferase signal (concentration: 0.1 uM) of 0.939, a Renilla luciferase signal (concentration: 1 uM) of 0.983 and a Renilla luciferase signal (concentration: 10 uM) of 0.605. It also gave a Renilla luciferase signal (concentration: 100 uM) of 0.0481.
For `O=c1[nH]c2cc([N+](=O)[O-])c([N+](=O)[O-])cc2[nH]c1=O`, the Renilla luciferase signal (concentration: 0.01 uM) was 1.11, the Renilla luciferase signal (concentration: 0.1 uM) was 1.01 and the Renilla luciferase signal (concentration: 1 uM) was 1.02. The Renilla luciferase signal (concentration: 10 uM) was 1.09 and the Renilla luciferase signal (concentration: 100 uM) was 1.96.
Molecule `NC(=O)N(O)[C@@H]1C=C[C@H](Oc2cccc(Oc3ccc(F)cc3)c2)C1` has a Renilla luciferase signal (concentration: 0.1 uM) of 1.08, a Renilla luciferase signal (concentration: 1 uM) of 0.968 and a Renilla luciferase signal (concentration: 10 uM) of 1.14. For the same molecule, the Renilla luciferase signal (concentration: 100 uM) was 0.801.
For `CCCCCCCCCCCC(=O)OC` [Methyl dodecanoate], the Renilla luciferase signal (concentration: 0.1 uM) was 0.884, the Renilla luciferase signal (concentration: 1 uM) was 0.792 and the Renilla luciferase signal (concentration: 10 uM) was 0.85. The Renilla luciferase signal (concentration: 100 uM) was 0.89.
With `COCCO` [2-Methoxyethanol] the Renilla luciferase signal (concentration: 0.01 uM) was 1.12, the Renilla luciferase signal (concentration: 0.1 uM) was 1.02 and the Renilla luciferase signal (concentration: 1 uM) was 0.98. It also gave a Renilla luciferase signal (concentration: 10 uM) of 0.983 and a Renilla luciferase signal (concentration: 100 uM) of 1.53.
Work on `CCOc1cccc(-n2cc(C(=O)N3CCN(c4cc(C(=O)[O-])c5ccccc5c4)CC3)nc2-c2ccc(C)cc2)c1.[Na+]` yielded a Renilla luciferase signal (concentration: 0.1 uM) of 0.869, a Renilla luciferase signal (concentration: 1 uM) of 0.966 and a Renilla luciferase signal (concentration: 10 uM) of 0.903. It also gave a Renilla luciferase signal (concentration: 100 uM) of 0.0785.
`CC(=O)c1ccccc1` [Acetophenone] was tested, and the Renilla luciferase signal (concentration: 0.1 uM) was 0.867, the Renilla luciferase signal (concentration: 1 uM) was 0.964 and the Renilla luciferase signal (concentration: 10 uM) was 0.94. The Renilla luciferase signal (concentration: 100 uM) was 1.11.
`Cn1c(=O)c2[nH]cnc2n(C)c1=O` [Theophylline] was tested, and the Renilla luciferase signal (concentration: 0.1 uM) was 0.944, the Renilla luciferase signal (concentration: 1 uM) was 0.973 and the Renilla luciferase signal (concentration: 10 uM) was 0.911. It also gave a Renilla luciferase signal (concentration: 100 uM) of 1.09.
`CCc1c(C(=O)NN2CCCCC2)nn(-c2ccc(Cl)cc2Cl)c1-c1ccc(Br)cc1` [Surinabant] was tested, and the Renilla luciferase signal (concentration: 0.1 uM) was 1.06, the Renilla luciferase signal (concentration: 1 uM) was 1.07 and the Renilla luciferase signal (concentration: 10 uM) was 0.127. For the same molecule, the Renilla luciferase signal (concentration: 100 uM) was 0.363.
Work on `Fc1ccccc1[C@@H](F)CO[C@H]1CC[C@H](Nc2[nH]cnc3nncc2-3)CC1` yielded a Renilla luciferase signal (concentration: 0.1 uM) of 1.06, a Renilla luciferase signal (concentration: 1 uM) of 1.09 and a Renilla luciferase signal (concentration: 10 uM) of 0.996. For the same molecule, the Renilla luciferase signal (concentration: 100 uM) was 0.148.
